Data reported in PubChem BioAssay (NCATS).
Inconclusive results are not listed. The source made the active and inactive calls. Unless noted, calls follow the shape of the dose curve; as a rule, active = well fitted curve in either direction with a large enough effect (not every such curve was filed as active); inconclusive = small, poorly fitted or top-dose-only effect, or another doubt; inactive = flat fitted curve, though single readings scatter.

Columns and labels:
[1] = target: Lysosomal acid glucosylceramidase (Homo sapiens) (UniProt P04062); assay: Glucocerebrosidase-p2 (AID 348; in the data active = potency below about 10 µM; also: potency is read from the fitted curve at half-maximal effect); settings: purified GBA, blue fluorogenic substrate, 40 min
Summary of the method: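 Compounds titrated from 0.6 nM upwards against 0.2 nM enzyme in pH 5.9 citric acid/KH2PO4, taurocholate, tween-20; blue fluorogenic substrate 80 uM, 40 min room temperature, stopped and read Ex 365/Em 440 for AC50.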

[2] = AP1 Signaling Pathway (AID 357); settings: ME-180 AP-1-bla reporter, EGF-induced, beta-lactamase ratio, 5 h; at 7.69 µM (top of the series) unless noted;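 also: ME-180 reporter cells stimulated with EGF at its EC50 level; % is scaled to controls: 0 for no effect and ±100 for the full control effect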
Summary of the method: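 First, ME-180 AP-1-bla cells were cultured overnight at 37 °C in low-serum Opti-MEM. Next, titrated compounds with EC50 EGF were incubated 5 hours. Finally, CCF4 was added for 2.5 hours and the 460/530 nm ratio recorded.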

[3] = NFAT Signaling Pathway (AID 444); settings: Jurkat NFAT-bla M1, carbachol, beta-lactamase ratio, 5 h; at 7.69 µM (top of the series) unless noted;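 also: carbachol stimulus at about its EC50 of 1 µM final; % is scaled to controls: 0 for no effect and ±100 for the full control effect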
Summary of the method: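 Jurkat cells with NFAT-driven β-lactamase reporter and co-expressed M1 receptor, stimulated with carbachol (final 1 uM, ~EC50), compound titration, 5 h at 37 °C. CCF4 loaded 1 h at RT; 460/530 nm ratio gave %activity and AC50.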

[4] = Stat Signaling Pathway (AID 446); settings: ME-180 SIE beta-lactamase reporter, IL-6 stimulated, 5 h; at 7.69 µM (top of the series) unless noted;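 also: ME-180 cervical cancer cells given 40 pM IL-6 alongside compound; SIE-controlled beta-lactamase reporter measured as 460/530 nm FRET emission ratio; % is scaled to controls: 0 for no effect and ±100 for the full control effect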
Summary of the method: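 IL-6/STAT signaling read in ME-180 cells via an SIE beta-lactamase reporter. Stimulus was 40 pM IL-6 (its AC50) for 5 hrs, so both activation and inhibition register.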

[5] = target: Glucocorticoid receptor (Homo sapiens) (UniProt P04150); assay: GR-EFC Redistribution (AID 451; calls by dose curve; also: potency is read from the fitted curve at half-maximal effect); settings: CHO-K1 GR-EFC translocation, beta-gal luminescence, 2 h
Summary of the method: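 CHO-K1 cells expressing nuclear EA and GR-ED fragments of b-gal; compounds titrated up to 46 uM final, 2 h at 37 C. GR nuclear translocation read as complemented b-gal luminescence after 1 h RT detection.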

[6] = target: Mitogen-activated protein kinase 10 (Mus musculus) (UniProt Q61831); assay: JNK3 AlphaScreen Assay (AID 530); settings: JNK3 lysate, c-Jun phosphorylation; series mostly up to 57.1 µM;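 also: kinase came from lysate of stimulated human HepG2 cells; signal reports phosphorylation of biotinylated GST-cJun 1-79 at Ser73 with 10 µM ATP; % is scaled to controls: 0 for no effect and ±100 for the full control effect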
Summary of the method: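 qHTS format: compounds tested as titrations against IL-1beta/TNF-alpha-activated HepG2 lysate JNK3 with biotin-GST-cJun substrate and 10 uM ATP at room temperature. Loss of anti-phospho-cJun AlphaScreen signal indicates inhibition.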

[7] = target: 3',5'-cyclic-AMP phosphodiesterase 4B (Homo sapiens) (UniProt Q07343); assay: qHTS Assay for Inhibitors of PDE-IV (AID 607; active = well fitted activation curve with a large enough effect in the main read-out, with a control signal flat, not every such curve was filed as active; also: % of control where 0% means no effect); settings: HEK293 ACTOne CNG channel cells, membrane potential fluorescence; series mostly up to 22.9 µM
Summary of the method: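 Live HEK293 cells with a modified cyclic nucleotide-gated (CNG) channel report intracellular cAMP via membrane-potential dye fluorescence (ex 535/em 590 nm). Endogenous PDE-IV was targeted. Compounds were tested at up to 22.9 uM final; RO 20-1724 100 uM served as control.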

[8] = target: Cytochrome P450 2D6 (Homo sapiens) (UniProt P10635); assay: qHTS Assay for Inhibitors and Substrates of Cytochrome P450 2D6 (AID 891; active = well fitted curve in the direction sought with a large enough effect; an effect the other way counts as inactive or inconclusive; also: potency is read from the fitted curve at half-maximal effect; nearly all actives have a fitted effect of over 60% in size); settings: recombinant CYP2D6, luciferin-ME EGE luminescence; series mostly up to 57.1 µM
Summary of the method: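 Human CYP2D6 (5 nM) with 30 uM Luciferin-ME EGE (at Km) in 100 mM KPO4, compound preincubated 10 min, then NADPH regeneration system for 60 min at room temperature. Luciferin read by luminescence; normalized to 1.43 uM quinidine.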

[9] = qHTS Assay for Lipid Storage Modulators (AID 1519; calls by dose curve); settings: Drosophila S3 cells, BODIPY lipid droplet/cell ratio, laser cytometry, cells loaded with oleic acid; for activity change, negative = inhibition: at 57.5 µM (top of the series)
Summary of the method: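 Cells seeded at 5,000 per well were treated with compounds over a concentration series and loaded with oleic acid (400 uM, as added). Lipid droplet fluorescence (488 nm excitation, 500-530 nm channel) was read by laser-scanning cytometry and normalized to 20 uM Triacsin C.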

[10] = Primary qHTS for small molecule stabilizers of the endoplasmic reticulum resident proteome: Secreted ER Calcium Modulated Protein (SERCaMP) assay (AID 1508630; active = well fitted curve in the direction sought with a large enough effect; an effect the other way counts as inactive or inconclusive; also: % is scaled to controls: 0 for no effect and ±100 for the full control effect); settings: SH-SY5Y GLuc-SERCaMP (Gaussia luciferase released on ER calcium loss) secretion, thapsigargin, luminescence; series mostly up to 38.4 µM
Summary of the method: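 GLuc-SERCaMP-expressing SH-SY5Y cells, pretreated 16 h with compound, are challenged with thapsigargin to empty ER calcium stores; after 4 h, coelenterazine is added directly to the medium and luminescence is imaged.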

[11] = target: Cytochrome P450 3A4 (Homo sapiens) (UniProt P08684); assay: qHTS Assay for Activators of Cytochrome P450 3A4 (AID 885; active = well fitted curve in the direction sought with a large enough effect; an effect the other way counts as inactive or inconclusive; also: nearly all actives have a fitted effect of over 65% in size); settings: recombinant CYP3A4, Luciferin-PPXE luminescence, 60 min; series mostly up to 57.1 µM
Summary of the method: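 Quantitative HTS format: compounds preincubated with 20nM human CYP3A4 and Luciferin-PPXE substrate at KM, reaction started by NADPH regeneration, stopped after 60 min, luciferase luminescence read 20 min later.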

[12] = qHTS Assay for Identification of Small Molecule Agonists for Hypoxia Response Element Signaling Pathway (AID 914; active = well fitted activation curve with a large enough effect in the signal ratio, with a control signal flat, not every such curve was filed as active; the % refers to the signal ratio; also: % of control where 0% means no effect); settings: ME-180 (cervical carcinoma) HRE-bla reporter, beta-lactamase ratio, CoCl2, 17 h; activation: stronger effect = higher value
Summary of the method: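 Compounds in a titration series were added to ME-180 reporter cells alongside an EC50 level of CoCl2. After 17 hours, beta-lactamase activity was read as the 460nm/530nm emission ratio of CCF4, giving AC50 values.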

[13] = measured here: cell count channel max response
[14] = measured here: lipid channel max response

3',5'-cyclic-AMP phosphodiesterase 4B (Homo sapiens), sequence (Q07343 whole entry, looked up): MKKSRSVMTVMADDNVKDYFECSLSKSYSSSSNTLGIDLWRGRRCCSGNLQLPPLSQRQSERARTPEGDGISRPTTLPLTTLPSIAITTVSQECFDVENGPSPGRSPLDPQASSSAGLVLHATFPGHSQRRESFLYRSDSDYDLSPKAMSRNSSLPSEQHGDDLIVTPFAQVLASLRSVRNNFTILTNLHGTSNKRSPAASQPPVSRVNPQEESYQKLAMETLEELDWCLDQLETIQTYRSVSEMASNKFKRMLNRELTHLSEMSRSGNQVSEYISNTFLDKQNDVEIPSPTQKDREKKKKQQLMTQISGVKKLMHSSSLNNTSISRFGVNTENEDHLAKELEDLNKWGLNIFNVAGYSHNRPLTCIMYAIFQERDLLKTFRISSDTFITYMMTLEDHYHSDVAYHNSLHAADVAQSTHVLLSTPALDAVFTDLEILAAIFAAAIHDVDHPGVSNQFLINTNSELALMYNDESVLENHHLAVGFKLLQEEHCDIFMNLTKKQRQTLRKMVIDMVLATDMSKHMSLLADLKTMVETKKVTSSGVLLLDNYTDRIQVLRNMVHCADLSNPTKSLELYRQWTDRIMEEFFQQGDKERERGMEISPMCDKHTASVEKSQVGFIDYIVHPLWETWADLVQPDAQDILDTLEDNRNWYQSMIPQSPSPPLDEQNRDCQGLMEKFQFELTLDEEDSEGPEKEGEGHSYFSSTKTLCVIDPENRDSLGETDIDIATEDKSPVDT
Glucocorticoid receptor (Homo sapiens), sequence (P04150 whole entry, looked up, the tested form may be a part): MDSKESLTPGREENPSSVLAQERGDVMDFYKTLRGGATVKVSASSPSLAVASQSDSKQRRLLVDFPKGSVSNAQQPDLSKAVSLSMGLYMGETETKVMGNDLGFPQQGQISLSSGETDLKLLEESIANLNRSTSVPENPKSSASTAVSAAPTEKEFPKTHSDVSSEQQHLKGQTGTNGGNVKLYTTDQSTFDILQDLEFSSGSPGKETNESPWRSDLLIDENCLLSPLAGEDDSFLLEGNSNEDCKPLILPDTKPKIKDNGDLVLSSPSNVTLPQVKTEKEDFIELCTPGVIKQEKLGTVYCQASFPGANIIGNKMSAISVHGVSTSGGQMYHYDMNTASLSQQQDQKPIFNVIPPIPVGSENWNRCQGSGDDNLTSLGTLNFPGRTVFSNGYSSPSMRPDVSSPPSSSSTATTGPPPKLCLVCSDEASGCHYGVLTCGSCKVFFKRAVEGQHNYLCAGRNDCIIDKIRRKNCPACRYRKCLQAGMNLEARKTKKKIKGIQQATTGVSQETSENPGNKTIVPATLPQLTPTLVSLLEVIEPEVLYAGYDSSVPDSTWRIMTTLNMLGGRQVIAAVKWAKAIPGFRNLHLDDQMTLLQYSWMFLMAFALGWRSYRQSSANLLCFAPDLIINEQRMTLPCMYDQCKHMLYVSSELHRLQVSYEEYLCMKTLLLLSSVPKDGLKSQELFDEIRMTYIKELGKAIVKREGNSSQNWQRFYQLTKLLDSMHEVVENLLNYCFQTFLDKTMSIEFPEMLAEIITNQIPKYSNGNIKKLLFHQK
Lysosomal acid glucosylceramidase (Homo sapiens), sequence (P04062 whole entry, looked up): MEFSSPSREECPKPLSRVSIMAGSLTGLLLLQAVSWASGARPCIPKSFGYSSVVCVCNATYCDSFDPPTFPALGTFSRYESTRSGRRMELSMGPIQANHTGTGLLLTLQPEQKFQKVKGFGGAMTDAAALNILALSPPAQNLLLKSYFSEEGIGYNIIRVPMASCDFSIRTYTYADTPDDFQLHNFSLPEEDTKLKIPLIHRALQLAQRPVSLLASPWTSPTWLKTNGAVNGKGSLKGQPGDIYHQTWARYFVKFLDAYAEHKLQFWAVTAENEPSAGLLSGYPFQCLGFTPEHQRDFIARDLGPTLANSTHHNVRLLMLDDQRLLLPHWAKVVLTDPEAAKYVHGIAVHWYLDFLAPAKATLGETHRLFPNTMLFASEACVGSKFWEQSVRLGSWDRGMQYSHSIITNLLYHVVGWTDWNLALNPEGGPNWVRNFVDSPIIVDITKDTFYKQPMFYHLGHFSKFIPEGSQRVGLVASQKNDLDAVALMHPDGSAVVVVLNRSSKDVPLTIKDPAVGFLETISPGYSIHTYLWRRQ
Cytochrome P450 3A4 (Homo sapiens), sequence (P08684 whole entry, looked up): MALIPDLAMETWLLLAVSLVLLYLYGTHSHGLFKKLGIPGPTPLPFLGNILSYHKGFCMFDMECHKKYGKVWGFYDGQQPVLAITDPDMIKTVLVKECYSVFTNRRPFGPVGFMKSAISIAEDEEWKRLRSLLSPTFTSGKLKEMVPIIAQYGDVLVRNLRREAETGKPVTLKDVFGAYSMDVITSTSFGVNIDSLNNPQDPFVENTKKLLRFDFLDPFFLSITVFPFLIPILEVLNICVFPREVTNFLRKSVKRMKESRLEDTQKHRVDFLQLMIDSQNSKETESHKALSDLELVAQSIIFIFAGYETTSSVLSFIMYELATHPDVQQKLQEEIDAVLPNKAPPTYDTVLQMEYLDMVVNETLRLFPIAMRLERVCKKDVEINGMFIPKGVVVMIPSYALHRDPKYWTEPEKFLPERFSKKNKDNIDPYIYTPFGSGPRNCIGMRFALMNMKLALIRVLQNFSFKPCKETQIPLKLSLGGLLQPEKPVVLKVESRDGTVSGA
Cytochrome P450 2D6 (Homo sapiens), sequence (P10635 whole entry, looked up): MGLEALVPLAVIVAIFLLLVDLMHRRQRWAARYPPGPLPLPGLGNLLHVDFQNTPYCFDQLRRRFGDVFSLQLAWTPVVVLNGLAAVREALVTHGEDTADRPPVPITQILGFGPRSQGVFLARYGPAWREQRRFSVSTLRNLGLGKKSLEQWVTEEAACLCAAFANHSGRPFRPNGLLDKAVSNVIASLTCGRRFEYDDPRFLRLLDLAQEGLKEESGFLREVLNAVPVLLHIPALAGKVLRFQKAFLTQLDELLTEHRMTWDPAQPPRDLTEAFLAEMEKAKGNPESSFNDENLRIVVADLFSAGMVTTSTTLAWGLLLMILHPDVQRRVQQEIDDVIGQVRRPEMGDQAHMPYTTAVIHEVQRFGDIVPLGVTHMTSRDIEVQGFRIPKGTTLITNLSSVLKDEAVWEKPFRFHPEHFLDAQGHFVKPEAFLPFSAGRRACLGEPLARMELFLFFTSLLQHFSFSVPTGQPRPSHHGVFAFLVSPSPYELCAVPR

CC(C)NC(=O)N1CC2(CCN(C(=O)c3cc(C(F)(F)F)cc(C(F)(F)F)c3)CC2)C1
active: Potency [8] 0.251 µM
11%: max response [9, 13]
13.7%: max response [9, 14]
inactive: Potency [1] > 11.4 µM | activity change, negative = inhibition [2] -16.3% | activity change, negative = inhibition [3] 6.43% | activity, negative = inhibition [4] -11.9% | Potency [5] > 46 µM | Potency [6] | Potency [7] | activity change, negative = inhibition [9] 0.828% | outcome [10]

COc1ccc(NC(=O)N2CC[C@@]3(CCCN(S(C)(=O)=O)C3)C2)cc1
8.24%: max response [9, 13]
15.1%: max response [9, 14]
inactive: Potency [1] > 11.4 µM | activity change, negative = inhibition [2] -12.7% | activity change, negative = inhibition [3] 4.27% | activity, negative = inhibition [4] -1.03% | Potency [5] > 46 µM | Potency [6] | Potency [7] | Potency [11] | activity change, negative = inhibition [9] 4.71% | outcome [10]

COCC(=O)N1CCC2(CCN(Cc3nccs3)CC2)CC1
inactive: Potency [1] > 11.4 µM | activity change, negative = inhibition [2] 0.0953% | activity change, negative = inhibition [3] -2.93% | activity, negative = inhibition [4] 10% | Potency [5] > 46 µM | Potency [6] | Potency [7] | activation [12] 14.8% | activity change, negative = inhibition [9] 2.2% | outcome [10]
9.94%: max response [9, 13]
16.3%: max response [9, 14]

COc1ccc(C(=O)N2CCC[C@@]3(CCN(c4ccncc4)C3)C2)cc1
-10.7%: max response [9, 14]
inactive: Potency [1] > 11.4 µM | activity change, negative = inhibition [2] -1.81% | activity change, negative = inhibition [3] -12.2% | activity, negative = inhibition [4] -6.9% | Potency [5] > 46 µM | Potency [6] | Potency [7] | activity change, negative = inhibition [9] 0.196% | outcome [10]
-12%: max response [9, 13]

CC(=O)N1CCC2(CC1)CCN(c1ncccn1)CC2
inactive: Potency [1] > 11.4 µM | activity change, negative = inhibition [2] -16.8% | activity change, negative = inhibition [3] -1.48% | activity, negative = inhibition [4] 10.5% | Potency [6] | Potency [7] | activity change, negative = inhibition [9] 4.77% | outcome [10]
17.2%: max response [9, 14]
8.06%: max response [9, 13]

COc1ccc(C(=O)N2CCC3(CC2)CN(c2ccc(-c4ccccc4)cc2)C3)cc1
7.61%: max response [9, 14]
9.2%: max response [9, 13]
inactive: Potency [1] > 11.4 µM | activity change, negative = inhibition [2] -5.62% | activity change, negative = inhibition [3] -9.07% | Potency [5] > 46 µM | Potency [6] | Potency [7] | activity change, negative = inhibition [9] -3.67% | outcome [10]

O=C(c1ccncc1)N1CCC2(CCCN(c3ccccc3)C2)CC1
inactive: Potency [1] > 11.4 µM | activity change, negative = inhibition [2] -3.67% | activity change, negative = inhibition [3] 3.61% | activity, negative = inhibition [4] -3.54% | Potency [5] > 46 µM | Potency [6] | Potency [7] | activity change, negative = inhibition [9] 6.76% | outcome [10]
7.52%: max response [9, 13]
17.5%: max response [9, 14]

COC(=O)N1CCC[C@@]2(CCN(Cc3cc(C(F)(F)F)cc(C(F)(F)F)c3)C2)C1
inactive: Potency [1] > 11.4 µM | activity change, negative = inhibition [2] -12.5% | activity change, negative = inhibition [3] 9.2% | activity, negative = inhibition [4] -8.1% | Potency [5] > 46 µM | Potency [6] | Potency [7] | activity change, negative = inhibition [9] -1.37% | outcome [10]
14.8%: max response [9, 14]
12.3%: max response [9, 13]

O=C(Nc1ccccc1)N1CC[C@@]2(CCCN(C(=O)c3cccc(F)c3)C2)C1
inactive: Potency [1] > 11.4 µM | activity change, negative = inhibition [2] -10.5% | activity change, negative = inhibition [3] -6.63% | activity, negative = inhibition [4] 4.89% | Potency [5] > 46 µM | Potency [6] | Potency [7] | Potency [11] | activity change, negative = inhibition [9] 5.88% | outcome [10]
27.2%: max response [9, 14]
19.2%: max response [9, 13]

COCC(=O)N1CCC2(CCCN(c3ccccc3)C2)CC1
inactive: Potency [1] > 11.4 µM | activity change, negative = inhibition [2] 4.54% | activity change, negative = inhibition [3] -7.94% | activity, negative = inhibition [4] -0.962% | Potency [5] > 46 µM | Potency [6] | Potency [7] | Potency [11] | activity change, negative = inhibition [9] 0.354% | outcome [10]
4.96%: max response [9, 13]
6.05%: max response [9, 14]
